aSyn UTR act: Activators via SNCA 5'UTR binding, MLPCN. alpha-synuclein 5'UTR reporter, activators screen. activity score, % (tested at 7.5 µM), hits read low. 300,000 compounds, 7.1% hits. AID 1814, 2009; in the data active = activity score below about -60%
Large screens that a line does not name were inactive. Not all results are given here.

COc1ccc(C(=O)CC(=O)C(=O)Nc2ccc(C)c(C)c2)cc1	aSyn UTR act -63
O=C(CSc1ccccn1)Nc1ccc2ccccc2c1	aSyn UTR act -159
Cc1csc(NC(=O)c2nc3nccc(C)n3n2)n1	aSyn UTR act -147.2
O=C(Cc1ccccc1)Nc1ccc(SC(F)F)cc1	aSyn UTR act -130
COCCCNCCCCOc1ccc(OCc2ccccc2)cc1	aSyn UTR act -69.2
Cc1ccc(C(=O)N2C(CC(=O)Nc3ccc(Cl)cc3)C(=O)NC3CCCCC32)cc1 (stereo not given)	aSyn UTR act -71.9
O=C(Nc1ccccc1)Nc1scc2c1c(=O)oc1ccccc12	aSyn UTR act -123
COc1ccc(CNc2nc(-c3ccccc3)nn2C(=O)c2ccc([N+](=O)[O-])cc2)cc1	aSyn UTR act -120
COc1ccc2nc(N3CCC(C)CC3)c(C#N)cc2c1	aSyn UTR act -175.2
Cc1[nH]n(-c2ccccc2)c(=O)c1N=Nc1cccc([N+](=O)[O-])c1	aSyn UTR act -70.8
COc1ccc2c(=O)c3c(=O)n(-c4ccccc4)c(-c4ccc(C)cc4)nc3oc2c1	aSyn UTR act -79.4
O=C(N/N=C/c1ccccc1)c1n[nH]c2c1CCCC2	aSyn UTR act -87.5
CC(=O)N(Cc1ccco1)c1nc(C(=O)Nc2ccc(Cl)cc2)c(C)s1	aSyn UTR act -105
O=C(CCCc1ccccc1)N1CCN(C2CCCCC2)CC1	aSyn UTR act -115
O=C(Nc1ccc(F)cc1)c1nsc(Cl)c1Cl	aSyn UTR act -177.7
CCOc1ccc(N(CC(=O)NCc2ccc(OC)cc2)S(C)(=O)=O)cc1	aSyn UTR act -81
CC1Oc2ccccc2C=C1/C=N/NC(=O)c1ccccc1O (stereo not given)	aSyn UTR act -131
C(=C\c1ccccc1)/C=N/N1CCN(Cc2ccccc2)CC1	aSyn UTR act -73.7
Cc1cc(C(=O)COC(=O)C2=COCCO2)c(C)n1-c1ccc2c(c1)OCO2	aSyn UTR act -134.3
Cc1ccc2nc(=O)c(NNc3ccccc3)cnc2c1	aSyn UTR act -217.6
CCOC(=O)N1CCN(C(=O)c2ccc3c(c2)sc2nc(-c4ccccc4)cn23)CC1	aSyn UTR act -108.7
Nc1cc2nn(-c3ccccc3)nc2cc1Cl	aSyn UTR act -157
CSc1ccccc1OCc1cc(C(=O)N2CCN(C3CCCC3)C(=O)C2)no1	aSyn UTR act -112
Cn1c(NCc2c[nH]c3ccccc23)nc2ccccc21	aSyn UTR act -98
Cc1ccnc2nc(C(=O)Nc3ccc(N4CCOCC4)cc3)nn12	aSyn UTR act -73.0
Cc1noc(C)c1C(=O)Nc1nc2ccc(Cl)cc2s1	aSyn UTR act -82.5
Cc1nn(C)c(C(=O)NNC(=S)Nc2ccc(Cl)cc2)c1[N+](=O)[O-]	aSyn UTR act -71
COC(=O)c1ccc(N=NNc2ccccc2)cc1	aSyn UTR act -226
COc1ccc(N=Nc2ccc(N)nc2N)cc1	aSyn UTR act -68
O=c1c2ccccc2nc2c3ccccc3cnn12	aSyn UTR act -172
Cn1ncc([N+](=O)[O-])c1C(=O)Nc1ccc(C2CCCCC2)cc1	aSyn UTR act -136
CC(=O)c1sc(NC(=O)c2ccc(C)c(C)c2)nc1C	aSyn UTR act -86
CCOC(=O)CSC1=C(C#N)C(C)C2=C(CCCC2=O)N1 (stereo not given)	aSyn UTR act -61.7
CC(C)(C)SCCNC(=O)CSc1ccccc1	aSyn UTR act -72
O=C(CSC1=NCCS1)N1CCc2ccccc21	aSyn UTR act -197.6
O=C(c1cc(-c2ccc(O)cc2)on1)N1CCCCCC1	aSyn UTR act -94.4
O=[N+]([O-])c1cc([N+](=O)[O-])c2c(=Nc3ccccc3)n(-c3ccccc3)n(O)c2c1	aSyn UTR act -77.5
O=C1S/C(=C\C=C\c2ccco2)C(=O)N1c1ccc(O)cc1	aSyn UTR act -245
O=Cc1s/c(=N\S(=O)(=O)c2ccccc2)n(CCCCl)c1Cl	none
CC(=O)c1sc(NC(=O)c2ccc3c(c2)OCO3)nc1C	aSyn UTR act -136
CCC/C=N/Nc1nc2ccccc2s1	aSyn UTR act -244.1
CCN1CCN(C(=O)c2ccc3c(=O)n(CCc4ccccc4)c(=O)[nH]c3c2)CC1	aSyn UTR act -72
CCOC(=O)c1c(C)oc2c1c(C(c1ccccc1)N1CCOCC1)c(O)c1ccccc12 (stereo not given)	aSyn UTR act -205
O=C(CSc1nccn1-c1ncc(C(F)(F)F)cc1Cl)c1ccc(Br)cc1	aSyn UTR act -195
CC(C)(C)c1ccc(C(=O)Nc2ccc([N+](=O)[O-])cn2)cc1	aSyn UTR act -72
Cc1ccnc(N(C(=O)c2cccs2)C(=O)c2cccs2)c1	aSyn UTR act -157
C/C(=N/OCc1ccc(Br)cc1)c1ccccn1	aSyn UTR act -122.7
O=CC1=C(c2ccccc2)Oc2ccccc2O1	aSyn UTR act -62
CCCCCc1ccc(-c2cn(Cc3ccc(C)cc3)nn2)cc1	aSyn UTR act -99.5
Cc1cc(C)c2nc(NC(=O)c3cc(C)on3)sc2c1	aSyn UTR act -89.5
Cc1ccc(NC(=O)/C=C/c2cccs2)c([N+](=O)[O-])c1	aSyn UTR act -160.7
Clc1ccc(Nc2ccc(NCc3ccccc3)nn2)cc1	aSyn UTR act -72
O=c1nc(/C=C/c2ccc(O)c(O)c2)oc2ccccc12	aSyn UTR act -159
Cc1ccc2sc(NC(=O)C3CC3)nc2c1C	aSyn UTR act -73
C=CCSc1nc2ccccc2n1C(=O)/C=C/c1cc(OC)c(OC)c(OC)c1	aSyn UTR act -172
Cc1c(C(=O)Nc2ccccc2)cnn1-c1ccccc1	aSyn UTR act -67.6
Cc1ccc2c(c1)C(c1ccncc1)=NNC(c1ccccc1)=N2	aSyn UTR act -127
O=c1cc(-c2ccco2)oc2ccc(Cl)cc12	aSyn UTR act -96
COc1cccc2c1OC1(C)CC2NC(=O)N1c1cccc(C(=O)Nc2ccc3c(c2)OCCO3)c1 (stereo not given)	aSyn UTR act -67
Cc1cccc(NC(=O)/C=C/c2cccs2)n1	aSyn UTR act -108.5
C=CCOc1ccc2c(OC)c3ccoc3nc2c1OC	aSyn UTR act -81
COC(=O)[C@H](Cc1ccccc1)NC(=O)c1cc(COc2c(F)cccc2F)on1	aSyn UTR act -84.6
Clc1ccccc1Cn1nnc(-c2cccs2)n1	aSyn UTR act -100
COc1cc2ccccc2cc1C(=O)Nc1sc2c(c1C(N)=O)CCN(C(C)C)C2	none
CCOc1ccc2c(c1)C(C)=CC(C)(C)N2S(=O)(=O)c1ccc(NC(C)=O)cc1	none
Cn1c(N/N=C/c2c[nH]c3ccccc23)nc2ccccc21	aSyn UTR act -126.4
Fc1ccc(/C=N/Nc2ncnc3nc[nH]c23)cc1F	aSyn UTR act -74
Cc1ccc(-c2nc(N/N=C/c3ccccc3[N+](=O)[O-])c3ccccc3n2)cc1	aSyn UTR act -267
COc1cccc(-c2nc(-c3ccc(NC(=O)c4cccnc4)cc3)no2)c1	aSyn UTR act -105.8
Nc1c(C(=O)NCc2ccccc2)sc2nc(N3CCOCC3)c3c(c12)CCCC3	none
Nc1nc(-c2ccc(Oc3ccccc3)cc2)cs1	aSyn UTR act -122.7
Nc1ccc(OCCc2ccccc2)cc1	aSyn UTR act -76
COc1ccc(N2CCN(Cc3cc(=O)oc4cc(-c5ccccc5)c(O)cc34)CC2)cc1	none
CCC(=O)Nc1nnc(/C=C/c2ccccc2)s1	aSyn UTR act -137.7
Cc1c(O)ccc(/C(Cc2ccc3ccccc3n2)=N\N)c1O	aSyn UTR act -64.0
CC(C)Sc1nc(NCc2ccco2)c2c3c(sc2n1)COC(C)(C)C3	aSyn UTR act -85
Cn1c(=NC(=O)COc2ccccc2)sc2ccccc21	aSyn UTR act -148.2
CC(C)(C)c1ccc(/C=C/C(=O)Nc2ccncc2)cc1	aSyn UTR act -77.1
Brc1ccc(C2=NC(Cc3ccccc3)CO2)cc1 (stereo not given)	aSyn UTR act -176
COc1ccccc1NC(=S)NCc1ccccn1	aSyn UTR act -80
COCCNC(=O)C(c1cccnc1)N(Cc1ccccc1)C(=O)Cn1nnc2ccccc21 (stereo not given)	aSyn UTR act -65

Screening data: PubChem BioAssay, Broad Institute
